From PMC4336329 (PLoS ONE, 2015)
Among all 310,000 compounds or so, about 14,000 (4.5%) showed an effect of 50% or more. Effects have a minus sign here. For the sample, strong results were picked, then their nearest neighbours and some compounds at random.

biological target: human ether-à-go-go-related gene (hERG) potassium channel (human, UniProt Q12809); experiment: primary screen, population patch clamp on CHO cells stably expressing hERG; higher = less effect of the substance
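Also: peak tail current of the secondary pulse compared with the same well before compound.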

Chain of human ether-à-go-go-related gene (hERG) potassium channel (Q12809 whole entry, looked up): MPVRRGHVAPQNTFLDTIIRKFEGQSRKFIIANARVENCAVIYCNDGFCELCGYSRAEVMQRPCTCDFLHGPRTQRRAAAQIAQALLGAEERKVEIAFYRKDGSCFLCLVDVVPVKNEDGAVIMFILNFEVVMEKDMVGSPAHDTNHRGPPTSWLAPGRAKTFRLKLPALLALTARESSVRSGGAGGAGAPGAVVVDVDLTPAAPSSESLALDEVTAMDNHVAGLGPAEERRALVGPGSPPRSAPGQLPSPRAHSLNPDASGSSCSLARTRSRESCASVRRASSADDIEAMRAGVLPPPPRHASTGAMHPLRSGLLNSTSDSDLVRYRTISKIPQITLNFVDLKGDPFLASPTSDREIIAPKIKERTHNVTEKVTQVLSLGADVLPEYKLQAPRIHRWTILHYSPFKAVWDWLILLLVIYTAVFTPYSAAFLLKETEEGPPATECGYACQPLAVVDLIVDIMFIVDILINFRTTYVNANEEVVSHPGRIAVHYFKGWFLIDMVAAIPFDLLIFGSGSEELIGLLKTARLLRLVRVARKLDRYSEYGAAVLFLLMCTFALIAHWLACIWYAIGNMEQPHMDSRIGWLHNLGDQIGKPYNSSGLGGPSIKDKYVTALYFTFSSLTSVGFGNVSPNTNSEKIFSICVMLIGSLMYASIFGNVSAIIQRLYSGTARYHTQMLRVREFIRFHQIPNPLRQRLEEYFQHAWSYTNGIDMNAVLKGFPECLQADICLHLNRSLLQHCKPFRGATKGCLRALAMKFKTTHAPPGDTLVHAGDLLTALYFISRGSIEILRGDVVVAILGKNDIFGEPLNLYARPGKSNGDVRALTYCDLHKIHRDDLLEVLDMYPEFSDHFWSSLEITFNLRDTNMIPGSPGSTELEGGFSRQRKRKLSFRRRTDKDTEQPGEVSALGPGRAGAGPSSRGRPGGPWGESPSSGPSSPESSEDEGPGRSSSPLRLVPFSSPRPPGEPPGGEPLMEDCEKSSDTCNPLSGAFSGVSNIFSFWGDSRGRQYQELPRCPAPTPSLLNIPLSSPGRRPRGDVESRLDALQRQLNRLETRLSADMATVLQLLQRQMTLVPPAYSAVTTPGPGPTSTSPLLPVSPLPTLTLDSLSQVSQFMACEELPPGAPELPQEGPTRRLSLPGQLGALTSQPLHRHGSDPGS

Row | SMILES | hERG current change (%, negative = inhibition) at 10uM [%]
1 | COc1cccc(CNC(=O)c2ccccc2SCC(=O)N2CCCC2)c1 | -22.7
2 | COc1cccc(-c2cn(C[C@H]3CC[C@@H]([C@@H]4CC[C@H](Cn5cc(-c6cccc(OC)c6)nn5)O4)O3)nn2)c1 | -72.7
3 | COc1cc(C(=O)NCCN2CCOCC2)cc(OC)c1OC | 8.25
4 | O=C(NCC1CCCO1)c1cccc(Oc2ccc([N+](=O)[O-])cc2)c1 (stereo not shown) | -73.7
5 | N=c1c2c(ncn1Cc1ccco1)Oc1c(ccc3ccccc13)C2c1ccccc1 (stereo not shown) | -26.5
6 | O=C(CSc1ccc(-c2ccco2)nn1)c1ccccc1 | -9.74
7 | COc1ccc(-c2c3c(=O)n(C)c(=O)n(C)c3cn2N2CCOCC2)cc1 | -52.3
8 | CC(C)NC(=O)c1ccc(CN2CCC(Cc3ccccc3)CC2)cc1 | -37.2
9 | COc1ccc(C2=NN(C(=O)CSc3nnnn3C)C(c3ccco3)C2)cc1 (stereo not shown) | 3.05
10 | Cc1nn(-c2cc(N3CCOCC3)ccc2N)c(=O)c2ccccc12 | 0.574
11 | O=C(Nc1ccccc1)N(CCCN1CCOCC1)Cc1cccs1 | -40.1
12 | O=C(Nc1ccc(F)cc1)c1ccc(Br)c(S(=O)(=O)N2CCOCC2)c1 | -58.8
13 | CCOC(=O)C1=C(COC(=O)C2CC(=O)N(c3ccc(C)cc3)C2)NC(=O)NC1C (stereo not shown) | -7.55
14 | c1nc(Nc2ccc(N3CCOCC3)cc2)c2ccsc2n1 | -7.59
15 | COc1cc(CN2CCC(C(=O)N3CCN(c4ccccc4F)CC3)CC2)cc(OC)c1OC.O=C(O)C(=O)O | -22.6
16 | COc1ccc(CCNC(=O)COc2ccc(-c3ccc(C)cc3)cc2)cc1OC | -9.64
17 | CCCCSCCCNC(=O)c1cn(CC)c2ccc(S(=O)(=O)N3CCOCC3)cc2c1=O | -44.9
18 | O=C(NCCCN1CCOCC1)c1ccccc1N1C(=O)[C@@H]2Cc3c([nH]c4ccccc34)C(c3ccc(F)cc3)N2C1=O (stereo partly shown) | -68
19 | O=c1cnc2ccccc2n1Cc1ccc(Br)cc1 | 0.175
20 | O=C(NCCO)c1cc2cc(Cl)cc(Cl)c2oc1=O | -3.65
21 | O=C(NCC1CC1)c1onc(CSc2ccc(F)c(F)c2)c1C(=O)NCC1CC1 | -56.1
22 | COc1cccc(CNC(=O)CCNS(=O)(=O)c2ccc(Br)s2)c1 | -10.2
23 | O=C(N/N=C/c1cc(O)ccc1[N+](=O)[O-])c1ccc2c(c1)OCCO2 | -2.12
24 | Cc1cc2ncn(C(=O)N3CCCCC3)c2cc1C | 3.24
25 | CCOC(=O)c1cnc(SCC(=O)OC)nc1N | 52.5
26 | Cc1ccc(N)cc1CN1CCCC1=O | 2.15
27 | COc1cc(CNC(=O)CCn2nc(C)c3c(C)n(-c4ccccc4)nc3c2=O)cc(OC)c1OC | 12
28 | O=C(Nc1ccccc1)/C(=C/c1ccc(F)cc1)NC(=O)c1ccco1 | -2.63

Row | SMILES | hERG current change (%, negative = inhibition) at 10uM [%]
29 | CCOc1ccc(N2CC(C(=O)NCCCN3CCOCC3)CC2=O)cc1 (stereo not shown) | -5.47
30 | Cc1ccc2nc(-c3ccc4c(c3)OCCO4)cn2c1 | -16
31 | O=C1c2ccccc2C(=O)N1CC(O)COc1ccc(Br)cc1 (stereo not shown) | -1.51
32 | Cc1ccc2c(c1)N(CC(=O)N1CCN(c3nc4ccccc4s3)CC1)C(=O)C(C)O2 (stereo not shown) | -54.5
33 | C=CCc1cc(Cl)ccc1OCCOCCNC(C)CC.O=C(O)C(=O)O (stereo not shown) | -69.2
34 | CN(Cc1nccs1)C(=O)C1CCC(=O)N(Cc2ccccc2F)C1 (stereo not shown) | -16.1
35 | CCOc1ccccc1/C=C/C(=O)NCC(=O)N1CCC(N(C)C2CCCCC2C)CC1 (stereo not shown) | -54.7
36 | CC1CN(C)C(C)C/C1=N/Oc1ccccc1[N+](=O)[O-].Cl (stereo not shown) | -26.5
37 | CC(C)c1ccc(NC(=O)NCc2ccc3c(c2)OCO3)cc1 | 13.4
38 | COc1cccc(-c2cccc(NC(=O)C3CCN(C4CCC4)CC3)c2)c1 | -51.7
39 | CCNC(=O)CC1C(=O)N(c2ccc(C)cc2)C(=O)N1CCC(C)C (stereo not shown) | -2.19
40 | CC(=O)c1cccc(NC(=O)CSc2ccc(-c3ccco3)nn2)c1 | 1.79
41 | COc1ccc(C(C(=O)NC2CCCCC2)N(Cc2cccnc2)C(=O)c2snc(C(N)=O)c2N)cc1 (stereo not shown) | -11.8
42 | COCCNC(=O)c1ccccc1NS(=O)(=O)c1ccc(Br)s1 | 0.678
43 | CCCCn1c(N)c(N(CC(C)C)C(=O)c2ccc(S(=O)(=O)N3CCCCCC3)cc2)c(=O)[nH]c1=O | 9.58
44 | C/C(=N\NC(=O)c1cccc(S(=O)(=O)N2CCCC2)c1)c1ccncc1 | -1.9
45 | COCCN(CCOC)c1nc(-c2ccc(Cl)cc2)nc2ccccc12 | -5.82
46 | O=C(Nc1ccn(-c2ccccc2)n1)c1ccccc1Br | -66
47 | Cc1[nH]c2ccccc2c1CN1CCc2ccccc2C1 | -12.9
48 | CCOC(=O)Nc1sc(C(=O)N(C)C)c(C)c1C(=O)OCC | 5.73
49 | O=S(=O)(N/N=C\c1cn(-c2ccccc2)nc1-c1ccccc1)c1ccccc1 | 5.42
50 | Cc1cccc(CN2CCC(Oc3ccc(C(=O)N4CCCCC4)cc3)CC2)c1 | -21.9
51 | COCc1ccccc1C1=CC(=O)C[C@H](c2ccc(OC)cc2)C1 | -12.3
52 | Cl.O=C(Nc1cccc(C(F)(F)F)c1)c1cccnc1N1CCN(c2ccccc2)CC1 | 7.25
53 | CCc1nnc(NC(=O)C2CCN(C(=O)c3ccco3)CC2)s1 | -0.31
54 | Cn1c(=O)n(C)c2cc(N3CCOCC3)c(NC(=O)c3ccc(F)cc3)cc21 | -8.15
55 | Cc1ccc(S(=O)(=O)N(C)C)cc1NC(=O)CSc1nnnn1-c1ccc(O)cc1 | -20.9
